# Compound activity from PubChem.
# RORg inh: inhibitors of mouse ROR gamma transcriptional activity; Potency, µM (titrated, usually from 53.6 µM), usual class: inhibitors; P51450; AID 2551; Drosophila S2 Gal4-RORgamma UAS-luciferase reporter, 20 h; hit rate 5.4% among 310,000; further: nearly all actives have a fitted effect of over 60% in size
# Target sequence (P51450 whole entry, looked up, the tested form may be a part): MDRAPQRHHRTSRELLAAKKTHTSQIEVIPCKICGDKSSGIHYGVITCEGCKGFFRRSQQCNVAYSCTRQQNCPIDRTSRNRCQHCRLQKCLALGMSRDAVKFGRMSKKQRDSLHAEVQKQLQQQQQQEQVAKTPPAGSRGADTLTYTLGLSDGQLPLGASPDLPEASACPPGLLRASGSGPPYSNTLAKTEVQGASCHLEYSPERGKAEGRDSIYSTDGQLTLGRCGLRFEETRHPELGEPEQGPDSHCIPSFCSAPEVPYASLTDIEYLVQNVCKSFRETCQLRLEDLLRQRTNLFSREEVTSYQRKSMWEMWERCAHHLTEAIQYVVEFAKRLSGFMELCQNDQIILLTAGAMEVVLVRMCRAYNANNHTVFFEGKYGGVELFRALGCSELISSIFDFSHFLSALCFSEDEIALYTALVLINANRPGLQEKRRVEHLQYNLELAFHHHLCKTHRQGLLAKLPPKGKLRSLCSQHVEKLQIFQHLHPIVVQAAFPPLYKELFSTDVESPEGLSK
#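 ROR gamma transcriptional activity was tracked as Gal4-UAS luciferase output in stably transfected Drosophila Schneider cells, with compound added 1 hr before 700 uM copper sulfate induction and a 20 hr ambient-temperature incubation.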
# Gal4-VP16 FLuc: counter-screen for ROR gamma inhibitors: Gal4-VP16 reporter; Drosophila S2 Gal4-VP16 UAS-luciferase, luminescence, 20 h; Potency, µM (series often up to 53.6 µM), actives largely listed as inhibitors; hit rate 3.5% among 310,000;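 further: Gal4-VP16 expression switched on by copper sulfate through the metallothionein promoter; nearly all actives have a fitted effect of over 50% in size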
# ClpP mod: qHTS Assay for Activators of ClpP; ATP-dependent Clp protease proteolytic subunit (Bacillus subtilis (strain 168)), P80244; purified B. subtilis ClpP, FRET peptide cleavage, 20 min; Potency, µM (doses to about 57.5 µM); hit rate 1.9% among 340,000; active means well fitted falling curve with a large enough effect; inconclusive means small, poorly fitted or top-dose-only effect; inactive means no such curve, though single readings can be large or run the other way; further: the source files actives as falling curves though it sought activators and does not explain the sign; nearly all actives have a fitted effect of over 65% in size
# Target sequence (P80244 whole entry, looked up): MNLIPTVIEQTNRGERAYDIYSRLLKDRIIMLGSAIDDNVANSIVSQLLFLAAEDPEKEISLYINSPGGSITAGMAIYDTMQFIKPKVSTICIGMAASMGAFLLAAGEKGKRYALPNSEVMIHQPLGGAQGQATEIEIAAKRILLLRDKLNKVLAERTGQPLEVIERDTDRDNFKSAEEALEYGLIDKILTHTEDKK
#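 Purified B. subtilis ClpP, 10 microg/mL final in Tris/HCl pH8 with KCl, BSA, glycerol and Tween-20, cleaved an Abz/nitrotyrosine-quenched decapeptide. Fluorescence (ex 320, em 430) was read at 0 and 20 min at room temperature. Delta was normalized to 5.8 microM ADEP and DMSO/no-enzyme controls.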
# Sfp PPTase inh: blocks B. subtilis Sfp PPTase activity; Biochemical Sfp PPTase activity, qHTS; hit rate 3.5% among 310,000; Potency, µM, hits mostly inhibitors; AID 1490;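 further: the enzyme is Sfp with the accession as filed and its product quenches rhodamine fluorescence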
#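 Sfp 15 nM + cpd, 15 min RT; start w/ rhodamine-CoA 5 uM, BHQ-2-YbbR 12.5 uM (final); 50 mM Hepes pH 7.6, 10 mM MgCl2, 0.01% NP-40, 0.01% BSA; read 525/598 nm at 0 and 30 min.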
# PINK1 expr mod: changes PINK1 expression. Potency, µM (series often up to 76.6 µM), usual class: activators. PINK1 immunofluorescence, high-content cytometry, 24 h. hit rate 0.2% among 410,000. AID 624263; active means well fitted activation curve with a large enough effect; inconclusive means small, poorly fitted or top-dose-only effect; cell line not stated here; further: nearly all actives have a fitted effect of over 65% in size
#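 Decision-based qHTS: stable cells, 24 h exposure to five compound concentrations, CCCP as control. Fixed cells stained for PINK1 plus nuclear, mitochondrial and cell markers, cytometer read.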
# Epigenetic derep: regulators of epigenetic silencing causing reporter derepression in mouse cells; murine LDR cells, GFP reporter derepression, 30 h; Potency, µM (titrated, usually from 53.9 µM), most hits filed as activators; hit rate 0.2% among 280,000; further: nearly all actives have a fitted effect of over 60% in size
#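 In this reporter-derepression format, murine cells bearing a silenced integrated CMV-GFP locus incubate with test compound (30 h, 37 C), then are washed and imaged; fluorescent objects of 20–120 um count as induced cells.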
# Hits are given with their value; . = inactive; ? = inconclusive; / = no result shown; ! = not confirmed by another sample; [ ] = another dose, or the depositor's remark. The list is not random: actives were taken first. Their share in the collection is about 8.1%. Unless noted, the call rests on the fitted dose curve; in most records, active means well fitted curve in the direction sought with a large enough effect; inconclusive means small, poorly fitted or top-dose-only effect, or another doubt; inactive means no such curve, though single readings can be large; an effect the other way counts as inactive or inconclusive.
SMILES,RORg inh,Gal4-VP16 FLuc,ClpP mod,Sfp PPTase inh,PINK1 expr mod,Epigenetic derep
COc1ccc2c(Cl)c(C(=O)NN)sc2c1,11.2µM,?,.,.,/,.
COc1ccc(C2CC(=O)N3C(=C2C#N)SCC3(O)c2ccccc2)cc1 (stereo not drawn),?,.,.,50µM,.,.
Cc1ccc(C)c(N2CCN(CCCNC(=O)Cn3c(-c4cccs4)cc4ccccc43)CC2)c1,/,/,28µM,/,.,.
S=C(Nc1ccccc1)Nc1ccccn1,/,/,.,/,.,/
COc1ccc(CCNc2ncnc3[nH]ncc23)cc1OC,.,13µM,?,.,.,.
CN(C(=O)Cn1nnc(-c2ccc(S(C)(=O)=O)cc2)n1)c1ccccc1,/,/,.,/,.,.
CCOC(=O)c1c(-c2ccc(OCC)cc2)csc1NC(=O)CCN1C(=O)c2ccccc2C1=O,.[10 µM],.,/,.,/,.
C/C=C\C=C/C(=O)Nc1cccc(C2=NOC3(C2)C[C@@H](C(N)=O)N(C(=O)COc2ccc(Cl)cc2)C3)c1 (stereo partly drawn),.,.,.,20µM,.,.
Cc1ccc(-c2cc(C(=O)Nc3nccs3)c3ccccc3n2)c(C)c1,4.5µM,6.3µM,.,.,.,.
COc1ccc(CNC(=O)C2CCCN2c2nc(C)c3ccccc3n2)cc1 (stereo not drawn),/,/,/,/,.,/
COc1ccc(NC(=O)c2ccc(S(=O)(=O)N3CC(C)OC(C)C3)cc2)cc1 (stereo not drawn),/,/,.,/,.,/
O=C(COC(=O)c1cc(Cl)ccc1O)c1ccc2c(c1)OCO2,/,/,.,/,.,/
CCC(C)(C)C(=O)Nc1cc([N+](=O)[O-])ccc1Cl,.,.,.,.,.,.
O=C(CN1CCc2ccccc2C1)Nc1ccccc1N1CCCCCC1,.,.,.,50.1µM,?,.
CCOc1nc(NC(=O)NS(=O)(=O)Oc2cccc(Cl)c2)nc(-c2ccccc2)n1,.,.,.,.,.,.
CCCCc1nnc(NC(=O)c2oc3ccc(OC)cc3c2C)s1,/,/,32µM,/,.,/
Cc1ccc(-c2csc(N3CCN(c4cc5c(cc4Cl)nc(C(C)N)n5CCCO)CC3)n2)cc1 (stereo not drawn),.,.,.,.,.,/
COc1cc(NC(=O)CN2C(=O)CCc3cc(Br)ccc32)cc(OC)c1OC,/,/,.,/,.,.
OC1CCCN(Cc2c3ccccc3cc3ccccc23)C1 (stereo not drawn),?,.,20µM,.,.,.
COC(=O)c1sc2ccccc2c1-n1cccc1C(=O)C(=O)Nc1ccc(Cl)cc1,.,.,14µM,.,.,.
Cc1oc(-c2cccc(NC(=O)c3ccccn3)c2)nc1CNC(=O)C#Cc1ccccc1,/,/,/,/,.,/
Cn1c(=O)c2c(nc(Br)n2C/C=N/NC(N)=S)n(C)c1=O,5µM,.,/,50µM,.,.
Cc1ccc(CN2CCCn3nc(C(=O)NCCc4cccc(C)c4)cc3C2=O)cc1,/,/,.,/,.,.
CCOC(=O)c1[nH]c2ccc(C)cc2c1N,.,?,25µM,18µM,.,.
Cc1ccc2c(Cl)cc(Cl)c(OCC(=O)Nc3cc(C)on3)c2n1,.,.,/,.,/,.
SMILES,RORg inh,Gal4-VP16 FLuc,ClpP mod,Sfp PPTase inh,PINK1 expr mod,Epigenetic derep
Cn1c(N2CCOCC2)nc(-c2ccccc2)c1-c1ccccc1,.,.,11.2µM,.,.,.
Cc1ccc(C)c(/C=N/Nc2nc3ccccc3c(=O)n2O)c1,?,?,.,25µM,.,.
Oc1ccc(/C=N/n2c(-c3ccco3)csc2=Nc2cccnc2)c(O)c1,.,.,.,45µM,.,.
COc1ccccc1NC(=S)NC(=O)/C=C/c1cccs1,4.5µM,11µM,/,.,.,.
COC(=O)c1ccc(OCC2c3cc(OC)c(OC)cc3CCN2C(=O)c2ccccc2F)cc1 (stereo not drawn),/,/,.,/,.,.
CCOc1ccc(-c2csc(/C(C#N)=C\c3ccc(O)c([N+](=O)[O-])c3)n2)cc1,.,?,.,79µM,?,.
Cc1ccccc1OCC(=O)NCCC1=CCCCC1,?,?,.,?,.,.
O=C1OC(c2cccs2)=N/C1=C\c1ccc(-c2cccc(Cl)c2)o1,?,.,.,79.4µM,.,.
CCSc1nnc(NC(=O)CSc2nccn2-c2cccc(C)c2C)s1,10µM,?,.,.,.,.
COc1cccc(Cn2c(=O)n(CCc3ccccc3)c(=O)c3c2c2cc(OC)ccc2n3C)c1,/,/,.,/,.,.
O=C(c1ccc(-n2c(=O)c(=O)[nH]c3ccccc32)cc1)N1CCCN(Cc2ccccc2)CC1,/,/,/,/,/,.
O=C(NC(=S)Nc1ccccc1Br)c1cccnc1,10µM,18µM,.,?,.,/
Cc1cc(SCNC(=O)c2ccccc2)ncn1,?,.,.,25µM,/,.
CCc1ccc(S(=O)(=O)Nc2cccc(-c3ccc(N4CCCCC4)nn3)c2)s1,/,/,.,/,.,.
Cc1ccc(NC(=O)/C=C/c2ccc(C)o2)c(C)c1,/,/,.,/,.,.
COc1cc(NC(=O)c2cc(C3CC3)nc3c2c(C)nn3-c2ccc(C)cc2)cc(OC)c1,/,/,.,/,.,.
COc1ccc(OC)c(-c2csc(NC(=O)C3=COCCO3)n2)c1,/,/,32µM,/,.,/
CCOC(=O)CON1C(=O)C(=O)N(OCC(=O)OCC)[C@H]2CCCC[C@H]21,.,.,/,.,.,.
Cn1c(N)c(C(=O)Nc2ccccc2F)sc1=S,.,.,.,.,.,.
CC(C)NC(=O)c1cnc2sc(N3CCCCCC3)nn2c1=O,/,/,16µM,/,.,.
CCCCCCC[n+]1ccc(/C=C/c2c[nH]c3ccccc23)c2ccccc21,/,/,.,/,/,/
CN1CCN(c2ncc3nc(-c4cccc(C#N)c4)c(=O)n(CCc4ccccc4)c3n2)CC1,.,.,/,.,.,/
COc1ccc2nc(NC(C)=O)sc2c1,.,.,.,.,.,.
Cc1sc2ncnc(N3CCN(S(=O)(=O)c4ccc(F)cc4)CC3)c2c1C,.,22µM,/,.,.,/
COc1ccccc1-c1ccc(C(=O)NCCN2CCOCC2)c(N2CCN(c3ccccc3F)CC2)n1,/,/,/,/,.,/
COc1ccc(NC(=S)NC(=O)/C=C/c2cccs2)cc1,3.5µM,?,/,.,.,.
